# Values without a mark were called inactive. Records with an inconclusive call do not appear. Where a call stands in place of a potency, no number is given. Active and inactive are the calls of the source. Unless noted, calls come from the whole dose curve; as a rule, active = well fitted curve in the direction sought with a large enough effect in the repeat runs; inconclusive = weak or mixed curves; inactive = no such curve, though single readings can be large; an effect the other way counts as inactive or inconclusive.
# What was measured:
# [1] = target: Thyrotropin-releasing hormone receptor (Homo sapiens) (UniProt P34981); test: qHTS assay to identify small molecule agonists of the thyrotropin-releasing hormone receptor (TRHR) signaling pathway (AID 1346891; calls by dose curve; note: series mostly up to about 58 µM)
# How it was run: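 HEK293 cells expressing TRHR plated 18 h at 37 C/5% CO2, calcium dye-loaded 2 h at 37 C, then compound added (agonist mode); kinetic calcium fluorescence read 3 min at 1 s intervals; 15 concentrations in triplicate.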
# [2] = Human pregnane X receptor (PXR) small molecule agonists, qHTS cell viability counter screen (AID 1346977); note: nearly all actives have a fitted effect of over 50% in size
# How it was run: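 PXR-Luc HepG2 cells (2,000/well, 5% charcoal-stripped FBS) preincubated 5 hr, then exposed to compounds 24 hr at 37 C. Viability read in the same wells by CellTiter-Fluor fluorescence, reagent added at 23 hr, 1 hr incubation.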
# [3] = Caspase-3/7 induction in HepG2 cells by small molecules, qHTS assay (AID 1346978); note: nearly all actives have a fitted effect of over 15% in size; note: potency is the fitted concentration of half-maximal effect
# How it was run: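 Caspase-3/7 induction was measured by Caspase-Glo 3/7 luminescence (30 min, room temperature) after a 17 hr compound exposure of wild-type HepG2 cells seeded at 2,000 per well and pre-incubated 5 hr.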
# [4] = target: Nuclear receptor subfamily 1 group I member 2 (Homo sapiens) (UniProt O75469); test: Human pregnane X receptor (PXR) small molecule agonists, qHTS assay (AID 1346982); note: nearly all actives have a fitted effect of over 35% in size; note: potency is the fitted concentration of half-maximal effect
# How it was run: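 Luciferase signal from ONE-Glo (30 min, room temperature) measured activation of hPXR-driven CYP3A4 reporter expression in PXR-Luc HepG2 cells treated with compounds for 24 hr at 37 C.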
# [5] = Caspase-3/7 induction in CHO-K1 cells by small molecules, qHTS assay (AID 1346980); note: nearly all actives have a fitted effect of over 15% in size
# How it was run: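 Luminescent Caspase-Glo 3/7 read (30min, room temperature) quantified apoptosis induction. Cells were wild-type CHO-K1, treated with compound for 17hr at 37 C and 5% CO2.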
# [6] = Caspase-3/7 induction in HepG2 cells by small molecules, qHTS cell viability counter screen (AID 1346981); note: nearly all actives have a fitted effect of over 30% in size; note: potency is the fitted concentration of half-maximal effect
# How it was run: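 HepG2, WT, 2,000 cells/well; 5 hr pre-incubation 37 C/5% CO2; compound pin-transferred from DMSO; 16 hr exposure; CellTiter-Fluor, 1 hr; fluorescence read.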
# [7] = Caspase-3/7 induction in CHO-K1 cells by small molecules, qHTS cell viability counter screen (AID 1346979); note: nearly all actives have a fitted effect of over 35% in size; note: potency is the fitted concentration of half-maximal effect
# How it was run: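 Wild-type CHO-K1 cells (1,500/well) treated with compound after 5 h plating; after 16 h at 37C, viability read as CellTiter-Fluor fluorescence following 1 h reagent incubation, in the same wells as the caspase read.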
# [8] = target: Nuclear receptor subfamily 1 group I member 2 (Rattus norvegicus) (UniProt Q9R1A7); test: Rat pregnane X receptor (rPXR) activation by small molecules, qHTS assay (AID 1346983); conditions: rPXR luciferase reporter cells, One-Glo luminescence, 24 h; active compounds read high; note: nearly all actives have a fitted effect of over 20% in size
# How it was run: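 Luminescent readout (One-Glo luciferase, 30 min room temperature) followed 24 hr compound treatment at 37 C of rPXR cells plated 2,000 per well and preincubated 5hr; qHTS format with compounds delivered in DMSO.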
# [9] = target: Nuclear receptor subfamily 1 group I member 2 (Homo sapiens) (UniProt O75469); test: CYP3A4 induction through human pregnane X receptor (PXR) by small molecules, qHTS assay (AID 1346984); note: nearly all actives have a fitted effect of over 40% in size
# How it was run: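 Luminescence readout: luciferase signal after One-Glo (30 min, room temperature), following 3 h at 37C with 3uM final Luciferin-IPA P450 substrate. Cells were DPX-2 (HepG2, PXR/CYP3A4-luc co-transfected) dosed for 24 h.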
# [10] = target: Nuclear receptor subfamily 1 group I member 2 (Homo sapiens) (UniProt O75469); test: Human pregnane X receptor (PXR) activation by small molecules, qHTS assay (AID 1346985); note: nearly all actives have a fitted effect of over 40% in size; note: potency is the fitted concentration of half-maximal effect
# How it was run: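 DPX-2 cells (HepG2 co-transfected with a PXR response element and a CYP3A4-promoter luciferase construct) were seeded at 2,000 per well, rested 5 hr at 37C, then exposed to DMSO-dissolved compounds for 24 hr. Activation was read as luciferase luminescence.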
# Thyrotropin-releasing hormone receptor (Homo sapiens), sequence (P34981 whole entry, looked up): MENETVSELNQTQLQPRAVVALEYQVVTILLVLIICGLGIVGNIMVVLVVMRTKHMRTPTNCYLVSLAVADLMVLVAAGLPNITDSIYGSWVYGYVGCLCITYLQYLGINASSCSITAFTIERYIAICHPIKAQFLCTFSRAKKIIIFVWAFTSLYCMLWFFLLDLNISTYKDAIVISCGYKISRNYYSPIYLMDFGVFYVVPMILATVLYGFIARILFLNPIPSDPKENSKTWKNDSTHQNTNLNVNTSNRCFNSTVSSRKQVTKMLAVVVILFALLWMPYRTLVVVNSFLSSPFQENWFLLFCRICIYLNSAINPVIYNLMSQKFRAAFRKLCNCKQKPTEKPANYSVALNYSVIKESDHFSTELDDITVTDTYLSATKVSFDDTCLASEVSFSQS
# Nuclear receptor subfamily 1 group I member 2 (Homo sapiens), sequence (O75469 whole entry, looked up): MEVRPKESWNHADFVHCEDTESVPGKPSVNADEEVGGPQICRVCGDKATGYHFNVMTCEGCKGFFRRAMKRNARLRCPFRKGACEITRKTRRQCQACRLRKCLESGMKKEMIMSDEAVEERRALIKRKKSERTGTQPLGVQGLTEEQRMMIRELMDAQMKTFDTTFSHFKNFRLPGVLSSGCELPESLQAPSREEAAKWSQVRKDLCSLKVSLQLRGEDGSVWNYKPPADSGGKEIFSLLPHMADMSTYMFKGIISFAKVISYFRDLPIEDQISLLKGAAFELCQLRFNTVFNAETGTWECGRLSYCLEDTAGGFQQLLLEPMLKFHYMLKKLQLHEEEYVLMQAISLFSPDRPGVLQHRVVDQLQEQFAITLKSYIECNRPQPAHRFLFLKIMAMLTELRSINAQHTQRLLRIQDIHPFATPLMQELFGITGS
# Nuclear receptor subfamily 1 group I member 2 (Rattus norvegicus), sequence (Q9R1A7 whole entry, looked up): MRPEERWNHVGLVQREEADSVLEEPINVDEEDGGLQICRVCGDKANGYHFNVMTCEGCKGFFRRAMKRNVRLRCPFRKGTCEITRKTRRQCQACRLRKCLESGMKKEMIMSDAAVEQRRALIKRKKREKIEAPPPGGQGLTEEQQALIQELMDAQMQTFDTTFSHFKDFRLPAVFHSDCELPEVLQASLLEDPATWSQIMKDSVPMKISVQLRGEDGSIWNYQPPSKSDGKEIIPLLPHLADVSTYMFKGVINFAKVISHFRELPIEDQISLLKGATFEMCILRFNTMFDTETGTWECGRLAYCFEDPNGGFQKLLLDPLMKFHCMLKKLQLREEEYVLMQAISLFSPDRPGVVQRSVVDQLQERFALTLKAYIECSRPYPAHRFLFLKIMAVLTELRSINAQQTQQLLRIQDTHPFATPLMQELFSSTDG
Compound,outcome [1],Potency [2],Potency [3],Potency [4],outcome [5],Potency [6],Potency [7],max activation [8] [%],Potency [9],Potency [10]
O=S(=O)(O)c1cc(O)c2ccc(Nc3ccccc3)cc2c1,inactive,inactive,inactive,inactive,–,–,–,–,–,–
O=C(OCC(O)CO)c1ccccc1Nc1ccnc2c(C(F)(F)F)cccc12 (stereo unspecified),inactive,inactive,inactive,26.6 µM (active),inactive,inactive,–,–,–,–
COc1ccc2c(c1)C(=O)N(CCc1ccc(S(=O)(=O)NC(=O)NC3CCCCC3)cc1)C(=O)C2(C)C,inactive,inactive,inactive,–,–,inactive,inactive,-1.03,–,–
Cc1cccc(C)c1NC(=O)c1ccccc1C(=O)O,inactive,inactive,inactive,inactive,inactive,inactive,–,-1.88,inactive,inactive
CCCCOCCOC(=O)COc1nc(Cl)c(Cl)cc1Cl,–,inactive,inactive,–,inactive,inactive,inactive,–,–,–
CCOc1cc([N+](=O)[O-])c(OCC)cc1N1CCOCC1,inactive,inactive,inactive,30.6 µM (active),–,–,–,–,–,–
O=C(CCNNC(=O)c1ccncc1)NCc1ccccc1,inactive,inactive,inactive,inactive,inactive,inactive,–,–,–,–
CCOC(=O)c1ncn2c1CN(C)C(=O)c1cc(F)ccc1-2,–,inactive,inactive,inactive,inactive,inactive,inactive,–,–,–
O=C(c1ccc(O)cc1)c1ccc(O)c(O)c1O,inactive,–,inactive,13.7 µM (active),inactive,54.7 µM (active),61.4 µM (active),–,–,–
CC(=O)Nc1ccc(S(=O)(=O)Nc2ccc([N+](=O)[O-])cc2)cc1,inactive,–,inactive,inactive,inactive,29.8 µM (active),–,-3.2,inactive,inactive
O=C1c2ccccc2C(=O)C1c1ccccc1,inactive,inactive,inactive,inactive,–,inactive,inactive,-1.16,inactive,inactive
Cc1ccccc1C(=O)Nc1ccc(C(=O)N2CCCC(N(C)C)c3ccccc32)cc1 (stereo unspecified),inactive,–,3.76 µM (active),0.298 µM (active),inactive,inactive,–,–,–,–
Cc1ccc(S(=O)(=O)O)c(C)c1,inactive,inactive,inactive,inactive,inactive,–,–,–,–,–
CC(C)N(c1ccccc1)C(C)C,–,inactive,inactive,inactive,inactive,inactive,inactive,–,–,–
CCCCCCCCC(=O)Cl,inactive,inactive,inactive,inactive,–,–,inactive,–,–,–
CCCN1C[C@H](CSC)C[C@@H]2c3cccc4[nH]cc(c34)C[C@H]21,–,inactive,inactive,inactive,inactive,inactive,inactive,–,–,–
O=C1CC(c2ccc(Cl)cc2)CC(=O)N1,inactive,inactive,inactive,inactive,inactive,inactive,–,–,–,–

Compound,outcome [1],Potency [2],Potency [3],Potency [4],outcome [5],Potency [6],Potency [7],max activation [8] [%],Potency [9],Potency [10]
OC[C@H](Cc1cccc(O)c1)[C@H](CO)Cc1cccc(O)c1,inactive,–,inactive,inactive,–,inactive,inactive,–,–,–
COc1cc(N)ccc1C,–,inactive,inactive,–,–,–,inactive,–,–,–
O=C(NCCc1c[nH]c2ccccc12)c1cccnc1,inactive,inactive,inactive,26.6 µM (active),–,inactive,inactive,–,inactive,inactive
O=C(O)Cc1cn(-c2ccccc2)nc1-c1ccc(Cl)cc1,inactive,inactive,inactive,inactive,–,inactive,–,-1.93,inactive,inactive
CCCCC(CC)COCCO (stereo unspecified),–,inactive,inactive,inactive,inactive,inactive,inactive,–,–,–
CC(C)CCCC(C)(C)O,–,inactive,inactive,inactive,inactive,inactive,inactive,–,–,–
COc1ccc(S(=O)(=O)N2c3ccc(Cl)cc3[C@@](O)(c3ccccc3Cl)[C@H]2C(=O)N2CCC[C@@H]2C(N)=O)cc1OC,inactive,inactive,inactive,–,–,inactive,inactive,11.3,inactive,14.1 µM (active)
COc1cc2c(cc1OC)[C@@H]1CC(=O)[C@@H](CC(C)C)CN1CC2,inactive,inactive,–,–,inactive,inactive,inactive,–,–,–
CC1=CCC(C(C)C)=CC1,–,inactive,inactive,inactive,inactive,inactive,inactive,–,–,–
O=C(NCCN1CCOCC1)c1ccc(Cl)cc1,–,inactive,inactive,inactive,inactive,inactive,inactive,1.47,inactive,inactive
O=C(O)CCSSCCC(=O)O,–,inactive,inactive,inactive,inactive,inactive,inactive,–,–,–
CCn1ccc(NS(=O)(=O)c2ccc(N)cc2)nc1=O,–,inactive,inactive,inactive,inactive,inactive,inactive,–,–,–
CC(C)(C)c1cc(CCC(=O)NN)cc(C(C)(C)C)c1O,–,inactive,inactive,34.4 µM (active),inactive,inactive,inactive,–,–,–
CN(C)CCOCCO,–,inactive,inactive,inactive,inactive,inactive,inactive,–,–,–
COC(=O)CCCCCCCC(=O)OC,–,inactive,inactive,inactive,inactive,inactive,inactive,–,–,–
CCOCCOC(=O)/C=C/c1ccc(OC)cc1,–,inactive,inactive,inactive,inactive,inactive,inactive,–,–,–
CC1(C)S[C@@H]2[C@H](N=CN3CCCCCC3)C(=O)N2[C@H]1C(=O)O,–,inactive,inactive,inactive,inactive,inactive,inactive,-0.392,inactive,inactive

# Source: PubChem BioAssay (Tox21)
